Values without a mark were called inactive. Active and inactive are the calls of the source. Rule as the data show it, unless noted: active = inhibition above about 30%; inactive = the rest.
What was measured:
[1] = biological target: Nuclear receptor coactivator 3 (Homo sapiens) (UniProt Q9Y6Q9); test: NCOA3 GAL4-fusion reporter inhibition – cell-based, luminescence, quadruplicate, confirmation (AID 588792;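 active = mean inhibition over 43.08%, the solvent-only control mean plus 3 SD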;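 also: 0% = DMSO treated cells and 100% = gossypol at 36 µM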); settings: HEK293 GAL4-SRC3 luciferase reporter, at 3.6 µM, active compounds read high
Chain of Nuclear receptor coactivator 3 (Homo sapiens) (Q9Y6Q9 whole entry, looked up, the tested form may be a part): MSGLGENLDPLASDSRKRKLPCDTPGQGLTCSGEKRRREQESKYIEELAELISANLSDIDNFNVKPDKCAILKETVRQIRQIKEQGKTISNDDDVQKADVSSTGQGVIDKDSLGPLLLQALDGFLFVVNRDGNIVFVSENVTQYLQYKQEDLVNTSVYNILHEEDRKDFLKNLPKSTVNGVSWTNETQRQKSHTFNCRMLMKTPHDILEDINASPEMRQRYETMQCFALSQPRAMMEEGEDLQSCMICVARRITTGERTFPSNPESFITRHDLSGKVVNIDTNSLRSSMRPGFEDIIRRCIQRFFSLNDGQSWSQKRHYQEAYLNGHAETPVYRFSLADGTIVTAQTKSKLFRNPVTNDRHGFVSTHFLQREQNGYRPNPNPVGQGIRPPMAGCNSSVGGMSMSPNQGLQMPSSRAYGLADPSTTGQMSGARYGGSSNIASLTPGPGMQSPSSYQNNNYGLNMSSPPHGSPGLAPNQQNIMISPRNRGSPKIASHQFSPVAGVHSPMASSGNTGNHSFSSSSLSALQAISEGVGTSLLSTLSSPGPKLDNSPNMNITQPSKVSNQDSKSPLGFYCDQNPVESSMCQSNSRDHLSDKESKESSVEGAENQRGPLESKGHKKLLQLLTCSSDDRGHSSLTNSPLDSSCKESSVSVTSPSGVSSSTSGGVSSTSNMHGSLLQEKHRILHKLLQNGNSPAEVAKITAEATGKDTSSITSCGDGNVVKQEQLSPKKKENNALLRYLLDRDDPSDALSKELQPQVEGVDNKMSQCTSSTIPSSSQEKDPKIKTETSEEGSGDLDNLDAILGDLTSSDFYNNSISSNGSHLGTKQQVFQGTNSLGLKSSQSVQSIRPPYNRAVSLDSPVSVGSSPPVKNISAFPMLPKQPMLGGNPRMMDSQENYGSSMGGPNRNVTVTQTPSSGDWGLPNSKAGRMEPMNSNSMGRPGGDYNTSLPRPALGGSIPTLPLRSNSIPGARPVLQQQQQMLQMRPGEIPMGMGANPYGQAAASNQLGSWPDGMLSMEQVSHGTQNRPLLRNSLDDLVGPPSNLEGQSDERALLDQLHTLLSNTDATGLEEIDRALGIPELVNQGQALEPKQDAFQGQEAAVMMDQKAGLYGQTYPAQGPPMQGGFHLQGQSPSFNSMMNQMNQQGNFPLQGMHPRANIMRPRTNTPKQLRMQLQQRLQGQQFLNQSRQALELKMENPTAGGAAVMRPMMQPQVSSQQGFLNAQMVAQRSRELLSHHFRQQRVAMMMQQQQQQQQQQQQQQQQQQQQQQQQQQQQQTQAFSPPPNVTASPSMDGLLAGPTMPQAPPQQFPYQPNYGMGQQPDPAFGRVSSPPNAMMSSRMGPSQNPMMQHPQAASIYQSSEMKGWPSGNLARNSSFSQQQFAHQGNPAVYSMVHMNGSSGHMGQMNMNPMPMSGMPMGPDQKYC

[2] = system: transactivating tegument protein VP16 (Human herpesvirus 1), Gal4-VP16 luciferase reporter; test: repression of VP16-driven luciferase reporter – cell-based, luminescence, high throughput, counter-screen for SRC3 inhibitor project (AID 588794); settings: mammalian cells, at 3.6 µM, active compounds read high

SMILES | inhibition [1] | inhibition [2]
Clc1ccc2nnnc(-c3ccccc3)c2c1 | 65.8% (active) | 68% (active)
CNC(=O)c1ccc(-c2sc3nc(N4CCOCC4)c4c(c3c2N)CC(C)(C)OC4)o1 | 3.63% | -22.1%
CCOC(=O)C1=C(C)N[C@@]2(O)c3ccccc3C(=O)[C@@]12O | 2.93% | -4.31%
COc1cccc(NC(=O)CN(C)C(=O)/C=C/c2cn(-c3ccccc3)nc2-c2ccc(OC)c(OC)c2)c1 | 1.39% | -9.23%
O=C(CCl)NC1CCCc2ccccc21 (stereo unspecified) | 1.81% | -5.4%
Cc1ccc(Cl)cc1N(Cc1ccc(C(=O)NCc2cccnc2)cc1)S(=O)(=O)c1ccccc1 | 9.61% | -10.9%
CCCCN(CCCC)C(=O)CSc1nnc(-c2cc(OC)c(OC)c(OC)c2)o1 | -1.92% | 4.79%
COc1ccc(C(=O)C2CCCN(Cc3cccn3-c3ccccn3)C2)c(C)c1 (stereo unspecified) | 26.1% | 9.76%
CC(=O)c1ccc(Sc2nnnn2-c2ccccc2)c([N+](=O)[O-])c1 | 11.4% | -10.4%
COCCN(CCOC)S(=O)(=O)c1ccc(C(=O)Nc2nc3c(s2)CCc2ccccc2-3)cc1 | 0.71% | 0.01%
CCn1c(C)nc2cc(C(=O)N/N=C(\C)c3ccc(OC)cc3O)ccc21 | 24.6% | 8.7%
CCOc1ccccc1/C=C/c1onc(C)c1S(=O)(=O)N1CCC(C(=O)N(CC)CC)CC1 | 5.63% | 3.37%
FC(F)(F)c1cccc(Nc2cc(-c3ccccc3)nc3ncnn23)c1 | -2.25% | -0.93%
CC(=O)Nc1ccc(C(=O)N/N=C/c2cc(Br)cc(Br)c2O)cc1 | 6.09% | 11.2%
CCC(O)CC(C(=O)NNc1ccccc1)C(=O)NNc1ccccc1 (stereo unspecified) | -2.21% | 11.1%
C=CCc1cccc(/C=N/NC(=O)C[n+]2ccccc2)c1O | 24.3% | 12.3%
Cc1nc2cc(F)ccc2n1C1CCN(S(=O)(=O)c2ccccc2)CC1 | 14.1% | 15.3%

SMILES | inhibition [1] | inhibition [2]
CCOC(=O)C1=CCN(S(=O)(=O)c2ccc(C)cc2)C1c1cccc(Cl)c1 (stereo unspecified) | 15.1% | 6.03%
Cn1nc(C(C)(C)C)cc1C(=O)NCc1ccc(N2CCCC2=O)cc1 | 10.7% | 38.8% (active)
CCCCCc1ccc(OCCOCCn2c[n+](C)c3ccccc32)c(CCCCC)c1 | 25.3% | 36.4% (active)
O=C(NCCCn1ccnc1)C(=O)NCc1ccc(Cl)cc1 | 20.3% | -1.8%
COc1ccc2nc(C)cc(SCC(=O)N/N=C/c3ccc(O)cc3O)c2c1 | 24.1% | 18.7%
Cc1cc(C)n(CCC(=O)N/N=C/c2ccccc2O)n1 | 18% | 4.14%
COc1ccc(CCNC(=O)COC(=O)Cc2cccc3ccccc23)cc1 | -2.4% | -9.98%
C=CCn1c(NCCc2ccccc2)nc2c1c(=O)n(C)c(=O)n2C | 4.32% | 28.1%
CCOC(=O)c1cnc(SC2CC(=O)N(c3cccc(OC)c3)C2=O)nc1N (stereo unspecified) | 9.15% | 6.73%
CCc1[nH]nc2c1C(C1C=CCCC1)C(C#N)=C(N)O2 (stereo unspecified) | 24.7% | 21.2%
Cc1cccc(/C=N/n2c(-c3ccncc3)n[nH]c2=S)c1 | 11.2% | 2.95%
CN(C)c1ccc(C=c2c3cc([N+](=O)[O-])ccc3n3c2cc(-c2ccccc2)[n+]3C)cc1 | 38.4% | 56.7% (active)
Clc1ccc(-c2noc(CSc3nnc(-c4ccncc4)n3-c3ccccc3)n2)cc1 | 8.46% | 8.1%
Cc1ccc(C2(c3ccc(C)cc3)CC2C(=O)Nc2ccc([N+](=O)[O-])cc2O)cc1 (stereo unspecified) | 11.3% | 19.4%
COc1ccc(C(=O)Cn2nc(CNc3ccc(Br)cc3)[n+]3c2CCCCC3)cc1 | -7.02% | 3.2%
CN1C(=O)C2(C(C#N)=C(N)N(c3cc(Cl)cc(Cl)c3)C3=C2C(=O)CC(C)(C)C3)c2ccccc21 (stereo unspecified) | 46.5% (active) | 25.6%

Source: PubChem BioAssay
